This note sets out measurements from PubChem BioAssay.

Test [1] has as its system Neuropilin-2 / VEGF-C interaction (human). In words: small molecules blocking Neuropilin-2/VEGF-C interaction – biochemical, microplate binding format, z-score (AID 743281; call rule not given here). Particulars: microplate NRP2/VEGF-C binding assay; stronger effect = lower value.
Test [2] is described as follows: modulation of C. elegans fzo-1 (AID 1259413; call rule not given here;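 note: fzo-1 mutant C. elegans worms in liquid wells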). To be noted: C. elegans fzo-1 modulator screen, mean read-out; stronger effect = higher value.
A short description of test [3]: EMT-state selective cytotoxicity in co-culture – imaging, PC-3E GFP, TEM4-18 mCherry, primary screen (AID 1345086).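 For all read-outs here: cells exposed to compound for 72 h before imaging.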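 For red/green cell ratio (normalised): normalised mesenchymal count divided by normalised epithelial count so high means epithelial killing.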 To be noted: PC-3E GFP / TEM4-18 mCherry co-culture, imaging cell counts, at 1 µM; for red/green cell ratio (normalised): actives lie on both sides, counts scaled to control wells, 1 = unselective.
Where [4] appears, read: measured here: epithelial PC-3E GFP cell survival.
The mark [5] stands for this setting: measured here: mesenchymal TEM4-18 mCherry cell survival.

Activity calls are given as the source filed them.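 Rule for the calls, unless noted: active = compounds killing one labelled cell type while sparing the other, by normalised counts and ratio limits, not self-fluorescent; inactive = the rest.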

Consider `C=C1/C(=C\C=C2/CCCC3(C)[C@@H]([C@H](C)CCCC(C)(C)O)CC[C@@H]23)C[C@@H](O)C[C@@H]1O` (stereo not given in full), for which the outcome in test [1] was inactive. In addition, the mean signal in test [2] is 260 (inactive).
`COCC1O[C@@H](OC)[C@@H](OCc2ccccc2)[C@@H](OCc2ccccc2)C1O` (stereo not given in full): the red/green cell ratio (normalised) in test [3] is 0.86 (inactive). The normalised cell number in test [3] (setting [4]) is 1.18; in test [3] (setting [5]), 1.01.
In the case of `Cc1c(F)c(F)cc(C(=O)NC(=O)NC2CC2)c1F`, in test [3], the red/green cell ratio (normalised) is 1 (inactive). Further, the normalised cell number in test [3] (setting [4]) and in test [3] (setting [5]) was 1.02 in each case.
`COC(=O)c1c(Cl)nc(Cl)c2ccccc12`: in test [3], the red/green cell ratio (normalised) is 1.07 (inactive). Also, the values for the normalised cell number in test [3] (setting [4]) and in test [3] (setting [5]) were 0.85 and 0.91, respectively.
For `C=C1C(=O)OC(C(=O)OC)C1(O)CCCCCCCCC` (stereo not given), in that order: 1.05 (inactive), 0.99 and 1.04.
Turning to `C=C1C(=O)OC(C(=O)OC)C1CCCCCCCC(C)O` (stereo not given), the red/green cell ratio (normalised) in test [3] was 1.07 (inactive). Further, the normalised cell number was found to be 1.11 in test [3] (setting [4]) and 1.18 in test [3] (setting [5]).
For `C[C@]12CCc3occc3C1CC[C@@]13C[C@@H](CCC12)[C@@](O)(CO)C3` (stereo not given in full), the red/green cell ratio (normalised) in test [3] is 1.12 (inactive). Besides, the normalised cell number in test [3] (setting [4]) stood at 0.94; in test [3] (setting [5]), 1.06.
For `COc1c(N2CC[C@@H](CN)C2)c(F)cc2c(=O)c(C(=O)O)cn(Cc3ccc4ccccc4c3)c12`, in that order: 1.09 (inactive), 0.86 and 0.93.
For `COC(=O)CCC(=O)NC(=O)Cc1ccccc1`, in that order: 0.93 (inactive), 1.16 and 1.08.
For `CC(CCOc1ccc(C(=O)O)cc1)C(=O)O` (stereo not given), in that order: 1.1 (inactive), 1.03 and 1.14.
Take `COc1c(O)cc2c(c1O)C(=O)O[C@@H](C)[C@@H]2O`: the red/green cell ratio (normalised) in test [3] is 1 (inactive). Further, the normalised cell number worked out at 1.01 in test [3] (setting [4]) and 1.02 in test [3] (setting [5]).
Turning to `CCC[C@@H]1Cc2cc3c(-c4c(O)cc(O)c5c(O)c6c(cc45)C[C@@H](CCC)OC6=O)c(O)cc(O)c3c(O)c2C(=O)O1`, the red/green cell ratio (normalised) in test [3] is 0.85 (inactive). The normalised cell number in test [3] (setting [4]) was found to be 1.2; in test [3] (setting [5]), 1.02.
The like results for `COC(=O)c1cc(OC)cc(OC(=O)c2c(O)cc3cc(C)oc(=O)c3c2O)c1O` were, in that order, 0.92 (inactive), 0.94 and 0.86.
For the compound `CC(C)[C@@H]1CC[C@@H](C)C[C@H]1OC(=O)c1ccccc1`, the red/green cell ratio (normalised) in test [3] is 1.07 (inactive). For the same compound, the normalised cell number came to 0.9 in test [3] (setting [4]) and 0.97 in test [3] (setting [5]).
As for `COC(=O)/C(=C1\OC(=O)C(c2ccccc2)=C1O)c1ccccc1`, the red/green cell ratio (normalised) in test [3] is 1.05 (inactive). Moreover, the normalised cell number was found to be 1.05 in test [3] (setting [4]) and 1.11 in test [3] (setting [5]).
For `O=C(O)CCC(=O)OC1C(CO)O[C@H](Sc2ccccc2)[C@H]2NC(=O)O[C@@H]12` (stereo not given in full), in that order: 1.26 (inactive), 0.84 and 1.06.
Consider `NC(=O)c1cc(F)c(F)cc1F`, for which the red/green cell ratio (normalised) in test [3] is 0.98 (inactive). The values for the normalised cell number in test [3] (setting [4]) and in test [3] (setting [5]) were 1.12 and 1.09, respectively.
For `CC(=O)O[C@@H]1CC2C(C)(C)C(=O)CC[C@]2(C)C2CC[C@@]3(C)[C@H](c4ccoc4)OC(=O)C4OC43[C@@]21C` (stereo not given in full), in that order: 1.03 (inactive), 0.94 and 0.97.
Turning to `C=C1C2=C(C(=O)N1OC)[C@H](O)[C@](C)(O)[C@H](CCCCC)O2`, in test [3], the red/green cell ratio (normalised) is 1.13 (inactive). Besides, the normalised cell number is 1.01 in test [3] (setting [4]) and 1.15 in test [3] (setting [5]).
For `CC1(C)C(=O)C=C[C@@]2(C)C1C=C[C@]1(C)C2CC[C@@]2(C)[C@H](c3ccoc3)OC(=O)[C@H]3O[C@]321` (stereo not given in full), in that order: 1.3 (inactive), 0.56 and 0.73.
Regarding `NC(CSSCC(N)C(=O)O)C(=O)O` (stereo not given), in test [3], the red/green cell ratio (normalised) was 0.92 (inactive). Besides, the normalised cell number in test [3] (setting [4]) worked out at 1.24; in test [3] (setting [5]) it was 1.15.
On to `OC[C@H]1O[C@H](Oc2cc(O)cc(/C=C/c3ccc(O)cc3)c2)[C@H](O)[C@@H](O)[C@@H]1O`, for which the red/green cell ratio (normalised) in test [3] is 0.79 (inactive). Also, the results for the normalised cell number in test [3] (setting [4]) and in test [3] (setting [5]) were 1.3 and 1.03, respectively.
For `CC(C)CC1OC23SCC(c4ccccc4)N2C(=O)C1C(C)S3` (stereo not given), in that order: 0.8 (inactive), 1.19 and 0.96.
The like results for `O=C(O)c1ccc([C@H](O)c2ccccc2)cn1` were, in that order, 1.05 (inactive), 1.03 and 1.09.
In the case of `O=C(N[C@@H](Cc1ccc(O)cc1)C(=O)O)OCc1ccccc1`, in test [3], the red/green cell ratio (normalised) is 0.96 (inactive). Further, the normalised cell number in test [3] (setting [4]) is 1.09; in test [3] (setting [5]), 1.04.
For `O=C1C=CC2(Oc3cccc4cccc(c34)O2)[C@H]2[C@H]1[C@@H](O)C=C[C@H]2O`, the red/green cell ratio (normalised) in test [3] was 0.98 (inactive). The normalised cell number was determined as 1.06 in test [3] (setting [4]) and 1.04 in test [3] (setting [5]).
`COc1ccc(-c2coc3cc(OC)ccc3c2=O)cc1`: the red/green cell ratio (normalised) in test [3] was 0.82 (inactive). In addition, the normalised cell number in test [3] (setting [4]) turned out to be 1.34; in test [3] (setting [5]), 1.09.
